According to PubChem BioAssay (Tox21):
Results filed as inconclusive are left out. Calls of active or inactive are those of the source. Unless noted, calls follow the shape of the dose curve; as a rule, active = well fitted curve in the direction sought with a large enough effect in the repeat runs; inconclusive = weak or mixed curves; inactive = no such curve, though single readings can be large; an effect the other way counts as inactive or inconclusive.

Experiments:
[1] = qHTS assay to identify aromatase inhibitors - cell viability counter screen (AID 743084);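 also: cells stimulated with testosterone during compound exposure; nearly all actives have a fitted effect of over 55% in size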
[2] = biological target: Aryl hydrocarbon receptor (Homo sapiens) (UniProt P35869); assay: qHTS assay to identify small molecule that activate the aryl hydrocarbon receptor (AhR) signaling pathway (AID 743085);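 also: HG2L7.5c1 human HepG2 liver cells with stably integrated DRE-driven firefly reporter; series mostly up to about 70 µM; nearly all actives have a fitted effect of over 15% in size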
Aryl hydrocarbon receptor (Homo sapiens), sequence (P35869 whole entry, looked up): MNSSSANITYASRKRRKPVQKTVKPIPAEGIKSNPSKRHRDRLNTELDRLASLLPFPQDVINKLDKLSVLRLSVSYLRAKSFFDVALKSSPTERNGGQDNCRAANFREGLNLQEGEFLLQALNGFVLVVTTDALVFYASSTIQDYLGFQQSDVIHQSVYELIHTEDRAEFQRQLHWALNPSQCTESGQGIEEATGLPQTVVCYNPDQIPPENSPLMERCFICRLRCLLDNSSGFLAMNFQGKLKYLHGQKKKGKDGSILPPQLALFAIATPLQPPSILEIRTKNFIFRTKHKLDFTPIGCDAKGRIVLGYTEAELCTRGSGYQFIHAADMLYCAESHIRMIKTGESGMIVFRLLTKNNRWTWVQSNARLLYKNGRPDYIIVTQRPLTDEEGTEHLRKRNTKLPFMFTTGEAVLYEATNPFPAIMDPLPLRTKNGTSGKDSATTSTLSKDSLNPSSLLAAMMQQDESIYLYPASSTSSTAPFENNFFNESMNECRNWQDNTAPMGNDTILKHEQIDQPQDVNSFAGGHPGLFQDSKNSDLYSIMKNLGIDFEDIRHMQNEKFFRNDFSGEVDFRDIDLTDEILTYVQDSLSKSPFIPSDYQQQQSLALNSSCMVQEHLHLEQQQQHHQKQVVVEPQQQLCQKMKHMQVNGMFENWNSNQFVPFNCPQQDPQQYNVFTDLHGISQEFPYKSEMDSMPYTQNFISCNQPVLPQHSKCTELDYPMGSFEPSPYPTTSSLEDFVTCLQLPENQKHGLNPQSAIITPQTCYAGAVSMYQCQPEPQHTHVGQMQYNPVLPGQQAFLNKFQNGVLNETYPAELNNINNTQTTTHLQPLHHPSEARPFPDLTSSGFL
Outline: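 Luminescence (ONE-Glo) from a dioxin-responsive-element luciferase reporter in HG2L7.5c1 HepG2 cells after 24 hr compound exposure at 37C; viability measured by CellTiter-Fluor fluorescence beforehand.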

[3] = qHTS assay to identify small molecule that activate the aryl hydrocarbon receptor (AhR) signaling pathway - cell viability counter screen (AID 743086);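 also: HepG2 liver cells carrying the AhR DRE luciferase reporter; series mostly up to about 70 µM; nearly all actives have a fitted effect of over 45% in size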
Outline: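 Cytotoxicity counter screen: CellTiter-Fluor signal (30 min, 37 C) in 4000 HepG2 cells/well carrying the DRE-luciferase reporter, following 24 h compound exposure at 37 C.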

[4] = biological target: Peroxisome proliferator-activated receptor gamma (Homo sapiens) (UniProt P37231); assay: qHTS assay to identify small molecule agonists of the peroxisome proliferator-activated receptor gamma (PPARg) signaling pathway (AID 743094; active = well fitted activation curve with a large enough effect in the signal ratio in the repeat runs, not every such curve was filed as active; the % refers to the signal ratio)
Peroxisome proliferator-activated receptor gamma (Homo sapiens), sequence (P37231 whole entry, looked up): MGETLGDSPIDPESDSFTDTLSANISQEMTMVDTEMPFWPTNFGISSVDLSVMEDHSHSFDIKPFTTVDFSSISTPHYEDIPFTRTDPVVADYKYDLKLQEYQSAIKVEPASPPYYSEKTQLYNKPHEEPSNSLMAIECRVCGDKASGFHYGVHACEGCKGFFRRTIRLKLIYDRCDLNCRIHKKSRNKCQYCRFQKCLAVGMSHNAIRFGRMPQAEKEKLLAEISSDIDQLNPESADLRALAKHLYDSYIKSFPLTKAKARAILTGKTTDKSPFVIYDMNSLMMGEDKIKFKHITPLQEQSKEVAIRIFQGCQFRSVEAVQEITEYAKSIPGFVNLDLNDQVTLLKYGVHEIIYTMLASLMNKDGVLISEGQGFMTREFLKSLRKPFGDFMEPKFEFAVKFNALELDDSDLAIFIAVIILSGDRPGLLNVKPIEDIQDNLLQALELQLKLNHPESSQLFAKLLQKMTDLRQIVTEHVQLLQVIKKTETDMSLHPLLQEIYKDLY
Outline: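 GeneBLAzer PPARg UAS-bla HEK293H cells were plated, rested 5 h, then exposed to compounds for 17 h at 37C. Beta-lactamase activity was read by LiveBLAzer B/G FRET substrate fluorescence after 1 h at room temperature.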

[5] = biological target: Peroxisome proliferator-activated receptor gamma (Homo sapiens) (UniProt P37231); assay: qHTS assay to identify small molecule antagonists of the peroxisome proliferator-activated receptor gamma (PPARg) signaling pathway (AID 743191; calls by dose curve; also: series mostly up to about 63 µM; nearly all actives have a fitted effect of over 30% in size)
Outline: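 Beta-lactamase reporter under UAS control in HEK293H PPARg-bla cells; compound treatment 17 h at 37C. Read-out: fluorescence intensity after 1 h room-temperature incubation with LiveBLAzer B/G FRET substrate.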

[6] = qHTS assay to identify small molecule antagonists of the peroxisome proliferator-activated receptor gamma (PPARg) signaling pathway - cell viability counter screen (AID 743194); conditions: Potency: co-treated with 50 nM rosiglitazone; also: nearly all actives have a fitted effect of over 55% in size
Outline: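 Viability was measured as CellTiter-Glo luminescence in GeneBLAzer PPARg UAS-bla HEK293H cells. These cells had been exposed 17 h at 37 C to compounds together with rosiglitazone at 50 nM final, with the beta-lactamase readout taken in the same wells.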

[7] = qHTS assay for small molecule agonists of the antioxidant response element (ARE) signaling pathway (AID 743202; active = well fitted activation curve with a large enough effect in the signal ratio in the repeat runs, not every such curve was filed as active; the % refers to the signal ratio)
Outline: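 An ARE-responsive beta-lactamase gene stably integrated in HepG2 cells serves as reporter. After 5 h plating and 16 h compound incubation at 37 C, fluorescence of the B/G FRET substrate was measured.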

[8] = qHTS assay for small molecule agonists of the antioxidant response element (ARE) signaling pathway - cell viability counter screen (AID 743203; calls by dose curve; also: nearly all actives have a fitted effect of over 55% in size)
Outline: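 ARE-bla HepG2 cells were plated, rested 5 h at 37C/5% CO2, then exposed to compounds in DMSO for 16 h. Viability was read as CellTiter-Glo luminescence after 30 min at room temperature, in the same wells as the ARE screen.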

[9] = qHTS assay for small molecule activators of the heat shock response signaling pathway - cell viability counter screen (AID 743209); also: nearly all actives have a fitted effect of over 50% in size
Outline: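 HSE-bla HeLa cells plated overnight, then exposed to Tox21 compounds (23 nL in DMSO) for 5 h at 37 C. After the bla reporter read, CellTiter-Glo was added in the same wells and luminescence read after 30 min at room temperature.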

[10] = qHTS assay for small molecule activators of the heat shock response signaling pathway (AID 743210; active = well fitted activation curve with a large enough effect in the signal ratio in the repeat runs, with a control signal flat, not every such curve was filed as active; the % refers to the signal ratio;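 also: HeLa cells with beta-lactamase reporter driven by heat shock elements; series mostly up to about 63 µM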)
Outline: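 In HSE-bla HeLa cells, 5 h compound incubation (37 C) precedes addition of LiveBLAzer B/G substrate; after 2.5 h at room temperature, fluorescence intensity indicates reporter induction.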

[11] = biological target: Peroxisome proliferator-activated receptor delta (Homo sapiens) (UniProt Q03181); assay: qHTS assay to identify small molecule agonists of the peroxisome proliferator-activated receptor delta (PPARd) signaling pathway (AID 743212; calls by dose curve)
Peroxisome proliferator-activated receptor delta (Homo sapiens), sequence (Q03181 whole entry, looked up): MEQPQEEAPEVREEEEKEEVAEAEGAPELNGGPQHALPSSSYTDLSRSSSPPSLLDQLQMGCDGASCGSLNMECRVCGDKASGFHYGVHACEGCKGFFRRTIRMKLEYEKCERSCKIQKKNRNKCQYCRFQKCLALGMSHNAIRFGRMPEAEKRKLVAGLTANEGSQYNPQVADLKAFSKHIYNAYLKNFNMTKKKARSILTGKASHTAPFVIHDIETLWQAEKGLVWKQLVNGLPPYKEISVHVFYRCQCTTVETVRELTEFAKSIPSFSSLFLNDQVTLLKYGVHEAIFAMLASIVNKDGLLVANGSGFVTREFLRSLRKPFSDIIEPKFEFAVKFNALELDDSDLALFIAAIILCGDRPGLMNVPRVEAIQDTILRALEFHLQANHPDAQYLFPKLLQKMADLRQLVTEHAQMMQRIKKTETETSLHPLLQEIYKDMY
Outline: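 HEK293H UAS-bla reporter cells, human PPARd system; compounds delivered in DMSO after 5 h plating, then at 37 C. Beta-lactamase FRET read, 2 h RT substrate step.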

[12] = qHTS assay to identify small molecule antagonists of the peroxisome proliferator-activated receptor delta (PPARd) signaling pathway - cell viability counter screen (AID 743213); also: nearly all actives have a fitted effect of over 50% in size
Outline: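 HEK293H PPARd UAS-bla cells, 5 h pre-incubation, compound + L165041 300 nM final, 17 h 37 C; B/G FRET substrate 2 h RT; then CellTiter-Glo 30 min RT, luminescence.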

[13] = biological target: Peroxisome proliferator-activated receptor delta (Homo sapiens) (UniProt Q03181); assay: qHTS assay to identify small molecule antagonists of the peroxisome proliferator-activated receptor delta (PPARd) signaling pathway (AID 743215; active = well fitted inhibition curve with a large enough effect in the signal ratio in the repeat runs, not every such curve was filed as active; the % refers to the signal ratio;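 also: cells stimulated with agonist L165041 at 300 nM final during compound exposure; series mostly up to about 62 µM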)
Outline: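 PPARd-bla HEK293H cells (UAS-bla reporter) preincubated 5 h, then given compound plus 300 nM final L165041 agonist for 17 h at 37 C. Beta-lactamase activity read by LiveBLAzer B/G FRET substrate fluorescence after 2 h at room temperature.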

[14] = biological target: Bile acid receptor (Homo sapiens) (UniProt Q96RI1); assay: qHTS assay to identify small molecule antagonists of the farnesoid-X-receptor (FXR) signaling pathway (AID 743217; active = well fitted inhibition curve with a large enough effect in the signal ratio in the repeat runs, not every such curve was filed as active; the % refers to the signal ratio)
Bile acid receptor (Homo sapiens), sequence (Q96RI1 whole entry, looked up): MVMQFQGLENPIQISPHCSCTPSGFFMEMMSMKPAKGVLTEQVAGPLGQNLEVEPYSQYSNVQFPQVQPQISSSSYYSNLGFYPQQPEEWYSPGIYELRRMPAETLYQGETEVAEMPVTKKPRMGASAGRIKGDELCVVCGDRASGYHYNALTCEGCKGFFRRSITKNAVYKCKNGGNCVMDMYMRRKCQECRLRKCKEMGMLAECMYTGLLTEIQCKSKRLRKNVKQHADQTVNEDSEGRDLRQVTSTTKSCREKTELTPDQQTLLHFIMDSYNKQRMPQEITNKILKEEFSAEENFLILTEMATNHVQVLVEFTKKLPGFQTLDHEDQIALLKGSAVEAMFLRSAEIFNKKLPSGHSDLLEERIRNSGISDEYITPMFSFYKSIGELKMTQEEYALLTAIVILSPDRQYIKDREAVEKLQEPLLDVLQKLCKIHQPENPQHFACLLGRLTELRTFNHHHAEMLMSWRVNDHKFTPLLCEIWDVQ
Outline: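 FXR-UAS-bla HEK 293T cells (beta-lactamase reporter) given compound plus chenodeoxycholic acid (50 uM final), 16 h at 37C. LiveBLAzer B/G FRET substrate added for 2 h at room temperature; fluorescence read.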

[15] = qHTS assay to identify small molecule agonists of the farnesoid-X-receptor (FXR) signaling pathway - cell viability counter screen (AID 743218); also: nearly all actives have a fitted effect of over 45% in size
Outline: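 FXR-UAS-bla HEK 293T cells exposed to compounds for 16 h at 37C. Cytotoxicity read in the same wells by CellTiter-Glo luminescence after 30 min at room temperature, following the beta-lactamase FRET read.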

[16] = biological target: Bile acid receptor (Homo sapiens) (UniProt Q96RI1); assay: qHTS assay to identify small molecule agonists of the farnesoid-X-receptor (FXR) signaling pathway (AID 743220; active = well fitted activation curve with a large enough effect in the signal ratio in the repeat runs, not every such curve was filed as active; the % refers to the signal ratio)
Outline: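 Beta-lactamase reporter under UAS control in GeneBLAzer FXR HEK 293T cells (5000/well) measured with LiveBLAzer FRET substrate after 2 h at room temperature. Compound exposure lasted 16 h at 37C.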

[17] = qHTS assay to identify small molecule antagonists of the farnesoid-X-receptor (FXR) signaling pathway - cell viability counter screen (AID 743221; active = well fitted cell-killing curve with a large enough effect in the repeat runs, not every such curve was filed as active; also: nearly all actives have a fitted effect of over 50% in size)
Outline: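 Cytotoxicity counter screen run in the FXR-bla reporter wells: HEK 293T cells exposed to compound with 50 uM (final) chenodeoxycholic acid for 16 h, 37 C, then viability measured by CellTiter-Glo luminescence after 30 min, room temperature.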

[18] = biological target: Vitamin D3 receptor (Homo sapiens) (UniProt P11473); assay: qHTS assay to identify small molecule agonists of the vitamin D receptor (VDR) signaling pathway (AID 743222; calls by dose curve)
Vitamin D3 receptor (Homo sapiens), sequence (P11473 whole entry, looked up): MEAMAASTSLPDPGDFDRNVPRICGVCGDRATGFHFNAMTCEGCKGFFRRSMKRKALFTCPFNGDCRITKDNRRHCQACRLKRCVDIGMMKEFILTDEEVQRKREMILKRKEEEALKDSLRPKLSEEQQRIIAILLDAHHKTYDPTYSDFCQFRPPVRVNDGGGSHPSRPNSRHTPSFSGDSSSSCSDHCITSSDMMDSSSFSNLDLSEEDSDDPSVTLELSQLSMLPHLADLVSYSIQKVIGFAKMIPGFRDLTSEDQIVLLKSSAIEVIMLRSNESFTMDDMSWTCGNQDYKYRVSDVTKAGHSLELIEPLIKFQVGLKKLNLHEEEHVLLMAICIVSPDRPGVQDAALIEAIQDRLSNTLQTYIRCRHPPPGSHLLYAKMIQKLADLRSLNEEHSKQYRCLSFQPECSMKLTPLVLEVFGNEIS
Outline: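 VDR-bla cells plated 4 h at 37 C, then exposed to compounds for 16 h at 37 C. Beta-lactamase reporter activity measured by fluorescence after 2 h room-temperature loading with LiveBLAzer B/G FRET substrate.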

[19] = qHTS assay to identify small molecule agonists of the peroxisome proliferator-activated receptor delta (PPARd) signaling pathway - cell viability counter screen (AID 743211); also: nearly all actives have a fitted effect of over 55% in size
Outline: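 Viability was measured as CellTiter-Glo luminescence (30 min, room temperature) in the same wells as the beta-lactamase readout. GeneBLAzer PPARd UAS-bla HEK293H cells received compound after 5 h plating and were incubated 17 h at 37 C.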

[20] = biological target: Vitamin D3 receptor (Homo sapiens) (UniProt P11473); assay: qHTS assay to identify small molecule antagonists of the vitamin D receptor (VDR) signaling pathway (AID 743223; active = well fitted inhibition curve with a large enough effect in the signal ratio in the repeat runs, not every such curve was filed as active; the % refers to the signal ratio)
Outline: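 Antagonist mode: compound added to VDR-bla cells alongside agonist 1alpha,25-dihydroxyvitamin D3 (3 nM final), incubation 16 h at 37C. Read-out is LiveBLAzer FRET fluorescence, 2 h at room temperature.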

Measured: Potency

OCC1CO1 (configuration not stated)
not listed: [19] | [20]
inactive: all other assays above

c1ccc2c(c1)sc1ccccc12
not listed: [6] | [7] | [14] | [20]
inactive: all other assays above

CCOP(=O)(SC(C)CC)N1CCSC1=O (configuration not stated)
not listed: [7] | [9] | [14] | [16] | [20]
inactive: all other assays above

Clc1ccc2ccccc2c1
not listed: [12] | [18] | [19] | [20]
inactive: all other assays above

CN(C1CCCCC1)C1CCCCC1
not listed: [7] | [10] | [14] | [16] | [19] | [20]
inactive: all other assays above

O=C(O)C(Cl)(Cl)Br
not listed: [8] | [12] | [14] | [19]
inactive: all other assays above

CCN(C(C)=O)c1cccc(-c2ccnc3c(C#N)cnn23)c1
not listed: [8] | [11] | [13] | [14] | [17] | [19] | [20]
inactive: all other assays above

Nc1cc(Cl)cc(C(=O)O)c1Cl
not listed: [7] | [10] | [14] | [16] | [19]
inactive: all other assays above

CCCC[P+](CC)(CCCC)CCCC (tested in a mixture with another compound)
inactive: [1] | [2] | [3] | [4] | [5] | [6] | [8] | [12] | [15] | [17] | [18]

CCCCC(CC)COC(=O)c1c(Br)c(Br)c(Br)c(Br)c1C(=O)OCC(CC)CCCC (configuration not stated)
not listed: [10] | [14] | [20]
inactive: all other assays above

O=C(NCNC(=O)NC1C(=O)NC(=O)N1CO)NC1C(=O)NC(=O)N1CO (configuration not stated)
not listed: [13] | [18] | [20]
inactive: all other assays above

CCOC(=O)C1OC1(C)c1ccccc1 (configuration not stated)
not listed: [7] | [10] | [11] | [13] | [14] | [16] | [18] | [20]
inactive: all other assays above

C=CCSSCC=C
not listed: [6] | [7] | [14] | [16] | [20]
inactive: all other assays above

CCCN(CCC)c1c([N+](=O)[O-])cc(C(C)C)cc1[N+](=O)[O-]
not listed: [9] | [14] | [16] | [19]
inactive: all other assays above

CCOP(=O)(O)C(N)=O
not listed: [14] | [17]
inactive: all other assays above

NCCc1cc(O)c(O)cc1O
not listed: [7] | [8] | [9] | [14] | [16] | [17] | [20]
inactive: all other assays above
